# Results published in PubChem BioAssay AID1445 (SRMLSC, 2008).
# The whole screen tested about 220,000 compounds, of which about 910 (0.41%) were called active. This is one part of a sample in which actives are shown more often than they occur. Results with a measured potency or affinity are listed apart. Unmarked numbers belong to inactive results.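 How the source made its calls: active means primary inhibition above the hit cutoff, then over 50% inhibition at one or more dose response concentrations (cut at about 23% in these data, passing the limit was not always enough); inconclusive means conflicting primary data, or primary hits not chosen for dose response; inactive means low primary inhibition, or under 50% at every dose.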
# Molecular target: Aminopeptidase N (Plasmodium falciparum (isolate 3D7)) (UniProt O96935)
# Sequence (O96935 whole entry, looked up): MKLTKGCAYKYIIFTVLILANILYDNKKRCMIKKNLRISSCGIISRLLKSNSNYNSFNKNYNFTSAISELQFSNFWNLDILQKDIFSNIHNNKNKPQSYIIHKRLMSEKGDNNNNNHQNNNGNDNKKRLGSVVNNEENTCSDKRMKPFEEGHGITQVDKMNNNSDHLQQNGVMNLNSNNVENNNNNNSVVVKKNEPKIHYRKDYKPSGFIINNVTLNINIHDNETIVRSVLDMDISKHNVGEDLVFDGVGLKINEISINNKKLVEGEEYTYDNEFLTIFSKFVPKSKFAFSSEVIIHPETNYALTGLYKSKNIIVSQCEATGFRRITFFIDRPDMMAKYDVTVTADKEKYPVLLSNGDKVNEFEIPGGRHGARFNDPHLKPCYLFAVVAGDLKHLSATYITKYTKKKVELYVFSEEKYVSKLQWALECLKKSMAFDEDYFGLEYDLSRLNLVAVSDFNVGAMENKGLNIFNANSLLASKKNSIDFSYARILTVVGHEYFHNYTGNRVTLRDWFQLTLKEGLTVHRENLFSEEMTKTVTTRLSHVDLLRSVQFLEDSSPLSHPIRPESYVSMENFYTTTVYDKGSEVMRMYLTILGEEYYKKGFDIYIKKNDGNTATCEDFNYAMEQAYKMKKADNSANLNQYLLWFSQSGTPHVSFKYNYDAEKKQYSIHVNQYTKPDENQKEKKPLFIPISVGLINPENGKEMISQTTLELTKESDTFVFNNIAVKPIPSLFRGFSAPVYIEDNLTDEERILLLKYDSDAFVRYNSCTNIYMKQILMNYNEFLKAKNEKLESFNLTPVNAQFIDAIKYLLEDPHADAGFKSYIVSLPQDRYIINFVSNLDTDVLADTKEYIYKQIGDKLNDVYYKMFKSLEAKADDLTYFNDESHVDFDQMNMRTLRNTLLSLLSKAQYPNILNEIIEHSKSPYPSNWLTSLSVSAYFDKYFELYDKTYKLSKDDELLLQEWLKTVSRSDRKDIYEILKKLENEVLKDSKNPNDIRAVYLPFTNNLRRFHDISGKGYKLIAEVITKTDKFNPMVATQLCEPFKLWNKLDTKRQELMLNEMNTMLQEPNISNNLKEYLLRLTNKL
# Assay: malaria alanyl aminopeptidase activity blockers – biochemical, fluorogenic H-Leu-NHMec substrate, 1536-well (AID 1445);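 further: plate controls were DMSO full reaction for no effect and no enzyme background for full effect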
# Settings: recombinant M1AAP, H-Leu-NHMec fluorogenic kinetic assay; at 30 µM, active compounds read high unless noted
row,SMILES,inhibition
1,COCC(=O)Nc1cc(C(=O)NCCc2ccccc2)ccc1Cl,-6.24%
2,N=c1c2c3c(sc2nc2n1CCC2)CCCC3,7.32%
3,CCSc1nnc(-c2cc3c(s2)-c2ccccc2CC3)o1,19.1%
4,COc1ccc(/C=N/N=C2/NC(=O)C(CC(=O)NC(C)C)S2)cc1 (stereo unspecified),10.2%
5,Cc1c(N2C(=O)/C(=C\c3ccccc3O)SC2=S)c(=O)n(-c2ccccc2)n1C,13%
6,CCOc1ccccc1NC(=S)NCCCn1ccnc1,-1.93%
7,COCCNc1oc(-c2ccccc2Cl)nc1C#N,10.4%
8,COc1ccccc1N(C)S(=O)(=O)c1ccc(C(=O)OCC(=O)Nc2cc(C)on2)cc1,-7.23%
9,O=C(Nc1cccc2oc(=O)ccc12)c1ccc([N+](=O)[O-])cc1[N+](=O)[O-],8.2%
10,CCCCn1c(NS(=O)(=O)c2ccccc2)c(S(=O)(=O)c2ccc(C)cc2)c2nc3ccccc3nc21,-1.2%
11,CSc1nc(-c2ccccc2)c(C#N)c(=O)[nH]1,2.21%
12,Cc1ccc(S(=O)(=O)Nc2ccccc2C(=O)OC(C)C(=O)Nc2ccc3ccccc3c2)cc1[N+](=O)[O-] (stereo unspecified),-0.95%
13,C=CCN1C(=S)N[C@@H]2CS(=O)(=O)C[C@@H]21,5.08%
14,OCCC1CN(Cc2nc(-c3ccccc3)cs2)CCN1CCc1ccccc1 (stereo unspecified),7.68%
15,Cc1ccc(OCC(=O)NNC(=O)C(=O)NC(C)(C)C)cc1,13.2%
16,O=c1c2cc(Cl)ccc2nc(-c2ccccc2)n1O,3.06%
17,N#CC(C#N)=C1C=CC=CN1/C(=C\c1ccco1)C(=O)c1ccc(-c2ccccc2)cc1,18.3%
18,COc1ccc(/C=C2/S/C(=N/S(=O)(=O)Cc3ccccc3)NC2=O)cc1OC,12.7%
19,c1ccc2sc(NC3=NCN(CCN4CCOCC4)CN3)nc2c1,-2.82%
20,CCOC(=O)CNc1nc(Cl)nc(NC(C)(C)C)n1,5.43%
21,CC(=O)Nc1ccc(Nc2nc3ccccc3nc2NS(=O)(=O)c2ccccc2)cc1,14.8%
22,CCOC(=O)Cn1nc(C)c(NC(=O)COc2ccccc2[N+](=O)[O-])c1C,0.47%
23,Cc1ccc(S(=O)(=O)Nc2nc3ccccc3nc2NCc2ccco2)cc1,10.1%
24,O=C1NC(=O)/C(=C\c2ccccc2OCc2ccccc2)S1,12.7%
25,CC1(C)Oc2ccc3ccc(=O)oc3c2-c2cnoc21,50.2%
26,O=C(c1ccc(F)cc1)N(NC(=O)C(O)(c1ccccc1)c1ccccc1)c1ccccc1,0.71%

row,SMILES,inhibition
1,CCOC(=O)Cc1csc(NC(=O)CC(C)(C)CC(=O)O)n1,-4.17%
2,Cc1ccc(COc2ccccc2-c2cc(C(=O)N/N=C/c3cccnc3)[nH]n2)cc1,4.58%
3,CC1CCCN(Cc2c(O)ccc3c(=O)c(-c4nc5ccccc5s4)c(N)oc23)C1 (stereo unspecified),24.6% (active)
4,CC1CC(NC(=O)C2(C)CC2(Cl)Cl)CC(C)(C)C1 (stereo unspecified),1.77%
5,CCOC(=O)CC(NC(=O)c1ccc(C)cc1)c1ccc(OC)cc1 (stereo unspecified),5.77%
6,CCS(=O)(=O)C(C)(CCl)C(=O)Nc1ccc(C(=O)OC)cc1 (stereo unspecified),3.92%
7,O=C(CCC(=O)Nc1ccc(Br)cc1)N/N=C/c1cc([N+](=O)[O-])ccc1O,13.8%
8,Cc1cc(C)n(CC(=O)N/N=C/c2ccc([N+](=O)[O-])s2)n1,13.2%
9,O=C(CCCN1C(=O)/C(=C\c2ccco2)SC1=S)Nc1ccc2ccccc2c1,11.9%
10,CN(CC(=O)N1CCN(c2ccccn2)CC1)S(=O)(=O)c1cccc2nsnc12,3.43%
11,CC1=C(C(N)=O)C(c2cccs2)NC(=O)N1 (stereo unspecified),0.41%
12,CC1CCN(C(=O)C2CCN(S(=O)(=O)c3cc(Cl)ccc3Cl)CC2)CC1,0.81%
13,CSCC[C@@H](C(=O)NCc1cccs1)N1Cc2ccccc2C1=O,6.93%
14,CC(/C=C1\SC(=S)N(NC(=O)c2ccc(O)cc2)C1=O)=C\c1ccccc1,4.4%
15,COc1ccc(NC(=O)Nc2ccccc2)cc1S(=O)(=O)N1CCCCC1,-0.57%
16,Cc1ccc(-c2nnc(SCC(=O)Nc3ccc4c(c3)oc3ccccc34)n2C)c(Cl)c1,3.17%
17,COc1cccc(/C=C2\SC(=S)N(C(C(=O)O)c3ccccc3)C2=O)c1OC (stereo unspecified),18.2%
18,O=C(CCN1CCOCC1)NNC(=O)/C(=C/c1ccccc1)NC(=O)c1ccccc1,5.04%
19,Cc1ccc(Cl)cc1NC(=O)c1cccc(OC(F)F)c1,5.73%
20,O=C1N(Cc2ccccc2)CCCC12CCCN(Cc1ccccc1)C2=O,8.22%
21,Clc1ccc(/C=N/Nc2nnc(Cl)c3ccccc23)cc1,14.4%
22,COc1ccc(-n2c(NC(=O)c3ccco3)c(C#N)c3nc4ccccc4nc32)cc1,3.92%
23,Cc1cc2c(=O)oc(-c3ccccc3Br)nc2s1,-4.08%
24,CC1C(c2ccccc2)N(C)C(c2ccccc2)CC1(O)c1ccccc1 (stereo unspecified),16.7%
25,O=C(COc1ncnc2ccccc12)N1CCN(S(=O)(=O)c2ccc(Cl)cc2)CC1,-2.49%
26,O=C(c1cnn(-c2ccccc2)c1-n1cccc1)N1CCN(C2CCCCC2)CC1,2.13%

row,SMILES,inhibition
1,Cc1cccc2cc(CN(C(=O)c3cnccn3)C3CCCCC3)c(Cl)nc12,5.74%
2,O=C1C2C3C=CC(C4CC34)C2C(=O)N1/N=C/c1ccc(-c2ccc([N+](=O)[O-])cc2)o1 (stereo unspecified),7.6%
3,C=CCNC(=O)/C(C#N)=C\c1cc(Cl)c(O)c(OCC)c1,1.82%
4,CCOC(=O)Cc1cc(=O)n2[nH]c(-c3ccc(Cl)cc3)cc2n1,7.9%
5,O=C(Nc1ccc2c(c1)OCCO2)c1c(F)c(F)c(F)c(F)c1F,10.6%
6,CC(/C=C1\SC(=S)N(NC(=O)c2ccccc2C)C1=O)=C\c1ccccc1,4.17%
7,COc1ccc(NC(=O)Nc2cccnc2)c(OC)c1,2.93%
8,Nc1nonc1C(=O)N/N=C/c1ccc(-c2cccc([N+](=O)[O-])c2)o1,7.55%
9,O=C(c1ccccc1F)N1CCN=C1c1ccccc1,6.9%
10,O=C(O)C1C2C=CC(C2)C1C(=O)NCc1cccnc1 (stereo unspecified),2.34%
11,CC(=O)c1ccc(OCc2cc([N+](=O)[O-])cc3c2OCOC3)cc1,0.98%
12,NS(=O)(=O)c1ccc(CCNC(=O)COC(=O)CCc2ccccc2)cc1,-2%
13,Cc1ccc(C(=O)Oc2cc(N)n(S(=O)(=O)c3ccc(C)cc3)n2)cc1,-3.58%
14,C/C(=N/NS(=O)(=O)c1ccc(C)cc1)c1ccc(NC(=O)C(F)(F)F)cc1,2.89%
15,Cc1ccc(-c2nc(CN3CCN(c4cnccn4)CC3)c(C)o2)o1,5.52%
16,Cc1ccc(CCNS(=O)(=O)c2cnc[nH]2)cc1,1.38%
17,O=C(CN1CCOCC1)NNc1nc(-c2ccccc2)c2cc(Br)ccc2n1,20.7%
18,NC(=O)CSc1nnc(Cc2cccs2)n1C1CCCCC1,0.23%
19,CCCn1cc(S(=O)(=O)CC(=O)Nc2ccc(OC)cc2OC)c2ccccc21,-0.94%
20,Cc1ccc(NC(=O)N2CCN(S(=O)(=O)c3ccccc3)CC2)cc1,-1.89%
21,Cc1ccc(-c2csc3ncnc(NS(=O)(=O)c4ccc(Cl)cc4)c23)cc1,-5.44%
22,CCCCc1nc(Cl)c(C#N)c2c1CSC(C)(C)C2,0.12%
23,CC1(C)NC(=O)N(CC(O)COc2cccc(F)c2)C1=O (stereo unspecified),7.39%
24,COc1ccc(NC(=O)c2ccc(S(=O)(=O)N(C)C)cc2)cc1OC,-1.14%
25,C/C(=N/NC(=O)CCc1c(C)n[nH]c1C)c1cccc([N+](=O)[O-])c1,0.36%
26,O=C(CN1CCC(NC(=O)c2ccc(Br)cc2)CC1)NCc1cccs1,17.5%

row,SMILES,inhibition
1,O=C(CN(c1ccccc1)S(=O)(=O)c1ccccc1)NCCSc1nc2ccccc2s1,4.5%
2,CSc1ncccc1C(=O)OCC(=O)N(C)C,7.72%
3,CN1CCc2c(sc(NC(=O)c3ccc(S(=O)(=O)N4CCc5ccccc54)cc3)c2C(N)=O)C1,5.03%
4,Cc1ccc2nc(NC(=O)CSc3nncc(=O)n3N)sc2c1,-3.78%
5,CC1=NOC(=O)/C1=C/c1ccc(-c2ccc(Cl)cc2)o1,5.39%
6,O=C1CC(c2ccco2)CC(O)=C1C=Nc1cc(Cl)cc(Cl)c1 (stereo unspecified),-0.66%
7,Cn1c(=O)cc(SCC(=O)N2CCCC2)c2ccccc21,7.32%
8,CC(=O)Nc1ccc2nc(NC(=O)c3cccs3)sc2c1,4.98%
9,Cc1c(Cl)cnc(NC(=O)CSc2nncs2)c1Cl,-1.74%
10,Cc1sc(NC(=O)CSc2nnc(-c3ccccc3)o2)c(C#N)c1C,25% (active)
11,COc1ccc(OC)c2sc(NC(=O)c3ccc(S(=O)(=O)N4CCOCC4)cc3)nc12,-1.73%
12,CCN(CC)C(=O)CSc1nc(O)c(Cc2ccccc2)c(=O)n1-c1ccc(C)cc1,4.4%
13,CN1CCN(c2ccc(NC(=O)c3ccccc3Br)cc2)CC1,3.56%
14,CCC(C)(C(=O)NC1CCCCC1)N(CC1CCCO1)C(=O)CNC(=O)c1ccccc1 (stereo unspecified),4.25%
15,COc1cc(C=O)ccc1OS(=O)(=O)c1ccc(NC(C)=O)cc1,7.57%
16,N#CC1=C(N)C2=C(N3CCCCC3)CCCC2C1(C#N)C#N (stereo unspecified),27.6% (active)
17,COc1ccc(NC(C)=O)cc1S(=O)(=O)N1CCN(C/C=C/c2ccccc2)CC1,2.09%
18,Cc1ccc(OCc2nc(-c3ccccn3)n[nH]2)cc1,-24.5%
19,O=C(/C=C/c1cccs1)NC(=S)Nc1ccccc1,22%
20,CCOC(=O)COc1ccc(Br)cc1C1NC(=O)NC(C)=C1C(=O)NCc1ccccc1 (stereo unspecified),-5.37%
21,CCOC(=O)c1sc2nc3c(SCCC#N)cc(C(=O)c4cc(F)ccc4O)cn3c(=O)c2c1C,2.71%
22,CCn1c(O)c(N=NC(=O)C(O)c2ccccc2)c2ccccc21 (stereo unspecified),5.57%
23,CCOC(=O)c1ccc(N2C(=O)C(O)=C(C(C)=O)C2c2ccc(O)c(OC)c2)cc1 (stereo unspecified),11%
